Measured values taken from the supplement of paper PMC10849652.
Targets with a hit are over-represented here; the source holds about 7,900 in all. About 0.6% of all pairs of compound and target were hits. Values without a mark were called inactive.

Columns and labels:
Assay in all cases: log2 fold change, soluble protein after heating vs DMSO (PISA); higher = thermal stabilisation; K562 cells, 10 uM, 30 min; active = over 0.2 and 3.5 SD of the protein, either way, in both replicates (recomputed)
[1] = compound: CS(=O)(=O)c1ccc(-c2cnc(N)c(C(=O)Nc3ccccc3)n2)cc1
Summary of the method: (§1)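 Values are thermal stability changes relative to control samples and are taken from duplicates. They are stated as log2 fold changes. Before quantification by TMTpro 16plex LC-MS/MS with equalised channel sums, K562 cells at 2×10^6 cells/mL were treated with 10 μM compound for 30 min, heated in aliquots for 3 min across 48°C-58°C, pooled, extracted in PBS with 0.5% NP-40 at 4°C, and centrifuged at 21,000xg for 90 min to give the soluble supernatant.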

[2] = compound: C[C@@H](Oc1cc(-c2cnn(C3CCNCC3)c2)cnc1N)c1c(Cl)ccc(F)c1Cl [crizotinib]
Summary of the method: as §1

[3] = compound: C[C@@H]1COCCN1C2=NC(=NC(=C2)C3(CC3)S(=O)(=O)C)C4=C5C=CNC5=CC=C4
Summary of the method: as §1

[4] = compound: C[C@H](C1=CC=C(C=C1)C(=O)NC2=C3C=CNC3=NC=C2)N
Summary of the method: as §1

[5] = compound: C[C@H](Nc1ncnc2nc[nH]c12)c1cc2cccc(Cl)c2c(=O)n1-c1ccccc1 [duvelisib]
Summary of the method: as §1

[6] = compound: Cc1cc(Nc2cc(CN3CCOCC3)c3nc(C)c(Cc4ccc(Cl)cc4F)n3n2)n[nH]1 [gandotinib]
Summary of the method: as §1

[7] = compound: Cc1cc(Nc2cc(N3CCN(C)CC3)nc(Sc3ccc(NC(=O)C4CC4)cc3)n2)n[nH]1 [tozasertib]
Summary of the method: as §1

[8] = compound: Cc1cc(SCc2sc(-c3ccc(C(F)(F)F)cc3)nc2C)ccc1OCC(=O)O
Summary of the method: as §1

[9] = compound: Cc1ccc(-n2nc(C(C)(C)C)cc2NC(=O)Nc2ccc(OCCN3CCOCC3)c3ccccc23)cc1 [doramapimod]
Summary of the method: as §1

[10] = compound: Cc1ccc(C(=O)N(CCCN)[C@@H](c2nc3cc(Cl)ccc3c(=O)n2Cc2ccccc2)C(C)C)cc1 [ispinesib]
Summary of the method: as §1

SLBP (UniProt Q14493)
log2 fold change [1]: -0.026
log2 fold change [2]: -0.042
log2 fold change [3]: 0.132
log2 fold change [4]: 0.003
log2 fold change [5]: -0.128
log2 fold change [6]: -0.022
log2 fold change [7]: -0.012
log2 fold change [8]: 0.055
log2 fold change [9]: 0.007
log2 fold change [10]: -0.063

SIRT2 (UniProt Q8IXJ6)
log2 fold change [1]: 0.042
log2 fold change [2]: -0.015
log2 fold change [3]: -0.002
log2 fold change [4]: 0.072
log2 fold change [5]: -0.048
log2 fold change [6]: 0.002
log2 fold change [7]: -0.099
log2 fold change [8]: -0.032
log2 fold change [9]: -0.009
log2 fold change [10]: -0.001

RUFY1 (UniProt Q96T51)
log2 fold change [1]: -0.04
log2 fold change [2]: -0.003
log2 fold change [3]: -0.034
log2 fold change [4]: 0.075
log2 fold change [5]: -0.005
log2 fold change [6]: -0.029
log2 fold change [7]: 0.166
log2 fold change [8]: 0.118
log2 fold change [9]: 0.032
log2 fold change [10]: -0.065

SASH1 (UniProt O94885)
log2 fold change [1]: 0.023
log2 fold change [2]: -0.122
log2 fold change [3]: -0.077
log2 fold change [4]: -0.024
log2 fold change [5]: 0.032
log2 fold change [6]: -0.028
log2 fold change [7]: 0.088
log2 fold change [8]: 0.198
log2 fold change [9]: -0.031
log2 fold change [10]: -0.116

RAC3 (UniProt P60763)
log2 fold change [1]: 0.074
log2 fold change [2]: 0.097
log2 fold change [3]: 0.073
log2 fold change [4]: -0.027
log2 fold change [5]: 0.145
log2 fold change [6]: 0
log2 fold change [7]: -0.086
log2 fold change [8]: 0.005
log2 fold change [9]: 0.262 (active)
log2 fold change [10]: -0.013

SEC23A (UniProt Q15436)
log2 fold change [1]: 0.001
log2 fold change [2]: -0.016
log2 fold change [3]: 0.061
log2 fold change [4]: -0.102
log2 fold change [5]: 0.017
log2 fold change [6]: -0.109
log2 fold change [7]: 0.021
log2 fold change [8]: 0.03
log2 fold change [9]: -0.092
log2 fold change [10]: 0.023

SAMD4B (UniProt Q5PRF9)
Chain of UniProt Q5PRF9 (Q5PRF9 whole entry, looked up): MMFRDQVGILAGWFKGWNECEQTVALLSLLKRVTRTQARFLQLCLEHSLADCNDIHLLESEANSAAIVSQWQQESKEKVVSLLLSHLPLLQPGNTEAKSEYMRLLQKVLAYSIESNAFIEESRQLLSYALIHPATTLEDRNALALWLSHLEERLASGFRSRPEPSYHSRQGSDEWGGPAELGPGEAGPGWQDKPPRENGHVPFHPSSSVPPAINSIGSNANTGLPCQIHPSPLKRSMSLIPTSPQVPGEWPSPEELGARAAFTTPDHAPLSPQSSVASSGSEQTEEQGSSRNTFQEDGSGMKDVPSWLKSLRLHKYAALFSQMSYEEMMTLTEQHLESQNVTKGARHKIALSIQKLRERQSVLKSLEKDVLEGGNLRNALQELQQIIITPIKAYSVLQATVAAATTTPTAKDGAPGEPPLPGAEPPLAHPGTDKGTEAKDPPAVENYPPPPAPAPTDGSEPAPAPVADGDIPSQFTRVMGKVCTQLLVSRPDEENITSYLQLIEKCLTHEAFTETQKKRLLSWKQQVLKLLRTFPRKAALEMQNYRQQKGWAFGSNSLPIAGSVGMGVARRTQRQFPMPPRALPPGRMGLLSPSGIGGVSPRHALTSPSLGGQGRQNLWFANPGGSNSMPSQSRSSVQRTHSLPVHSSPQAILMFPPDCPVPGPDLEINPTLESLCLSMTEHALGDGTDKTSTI
log2 fold change [1]: -0.102
log2 fold change [2]: -0.527 (active)
log2 fold change [3]: -0.036
log2 fold change [4]: 0.009
log2 fold change [5]: -0.067
log2 fold change [6]: -0.135
log2 fold change [7]: -0.154
log2 fold change [8]: 0.029
log2 fold change [9]: 0.073
log2 fold change [10]: -0.082

RBM22 (UniProt Q9NW64)
log2 fold change [1]: -0.045
log2 fold change [2]: 0.061
log2 fold change [3]: -0.053
log2 fold change [4]: 0.121
log2 fold change [5]: -0.052
log2 fold change [6]: -0.04
log2 fold change [7]: -0.052
log2 fold change [8]: 0
log2 fold change [9]: -0.025
log2 fold change [10]: -0.053

RSPRY1 (UniProt Q96DX4)
log2 fold change [1]: -0.037
log2 fold change [2]: 0.11
log2 fold change [3]: 0.02
log2 fold change [4]: -0.006
log2 fold change [5]: 0.142
log2 fold change [6]: 0.067
log2 fold change [7]: -0.053
log2 fold change [8]: 0.012
log2 fold change [9]: 0.083
log2 fold change [10]: 0.033

RHOA (UniProt P61586)
log2 fold change [1]: 0.028
log2 fold change [2]: 0.098
log2 fold change [3]: -0.317
log2 fold change [4]: -0.101
log2 fold change [5]: -0.066
log2 fold change [6]: 0.022
log2 fold change [7]: -0.024
log2 fold change [8]: -0.035
log2 fold change [9]: -0.082
log2 fold change [10]: 0.219

RSL1D1 (UniProt O76021)
log2 fold change [1]: -0.146
log2 fold change [2]: 0.037
log2 fold change [3]: -0.33
log2 fold change [4]: 0.456
log2 fold change [5]: -0.169
log2 fold change [6]: 0.146
log2 fold change [7]: 0.066
log2 fold change [8]: -0.037
log2 fold change [9]: 0.312
log2 fold change [10]: 0.251

SENP6 (UniProt Q9GZR1)
log2 fold change [1]: -0.016
log2 fold change [2]: -0.015
log2 fold change [3]: -0.134
log2 fold change [4]: -0.002
log2 fold change [5]: 0.024
log2 fold change [6]: -0.056
log2 fold change [7]: 0.02
log2 fold change [8]: -0.046
log2 fold change [9]: 0.006
log2 fold change [10]: -0.046

RANBP2 (UniProt P49792)
Chain of UniProt P49792 (P49792 whole entry, looked up): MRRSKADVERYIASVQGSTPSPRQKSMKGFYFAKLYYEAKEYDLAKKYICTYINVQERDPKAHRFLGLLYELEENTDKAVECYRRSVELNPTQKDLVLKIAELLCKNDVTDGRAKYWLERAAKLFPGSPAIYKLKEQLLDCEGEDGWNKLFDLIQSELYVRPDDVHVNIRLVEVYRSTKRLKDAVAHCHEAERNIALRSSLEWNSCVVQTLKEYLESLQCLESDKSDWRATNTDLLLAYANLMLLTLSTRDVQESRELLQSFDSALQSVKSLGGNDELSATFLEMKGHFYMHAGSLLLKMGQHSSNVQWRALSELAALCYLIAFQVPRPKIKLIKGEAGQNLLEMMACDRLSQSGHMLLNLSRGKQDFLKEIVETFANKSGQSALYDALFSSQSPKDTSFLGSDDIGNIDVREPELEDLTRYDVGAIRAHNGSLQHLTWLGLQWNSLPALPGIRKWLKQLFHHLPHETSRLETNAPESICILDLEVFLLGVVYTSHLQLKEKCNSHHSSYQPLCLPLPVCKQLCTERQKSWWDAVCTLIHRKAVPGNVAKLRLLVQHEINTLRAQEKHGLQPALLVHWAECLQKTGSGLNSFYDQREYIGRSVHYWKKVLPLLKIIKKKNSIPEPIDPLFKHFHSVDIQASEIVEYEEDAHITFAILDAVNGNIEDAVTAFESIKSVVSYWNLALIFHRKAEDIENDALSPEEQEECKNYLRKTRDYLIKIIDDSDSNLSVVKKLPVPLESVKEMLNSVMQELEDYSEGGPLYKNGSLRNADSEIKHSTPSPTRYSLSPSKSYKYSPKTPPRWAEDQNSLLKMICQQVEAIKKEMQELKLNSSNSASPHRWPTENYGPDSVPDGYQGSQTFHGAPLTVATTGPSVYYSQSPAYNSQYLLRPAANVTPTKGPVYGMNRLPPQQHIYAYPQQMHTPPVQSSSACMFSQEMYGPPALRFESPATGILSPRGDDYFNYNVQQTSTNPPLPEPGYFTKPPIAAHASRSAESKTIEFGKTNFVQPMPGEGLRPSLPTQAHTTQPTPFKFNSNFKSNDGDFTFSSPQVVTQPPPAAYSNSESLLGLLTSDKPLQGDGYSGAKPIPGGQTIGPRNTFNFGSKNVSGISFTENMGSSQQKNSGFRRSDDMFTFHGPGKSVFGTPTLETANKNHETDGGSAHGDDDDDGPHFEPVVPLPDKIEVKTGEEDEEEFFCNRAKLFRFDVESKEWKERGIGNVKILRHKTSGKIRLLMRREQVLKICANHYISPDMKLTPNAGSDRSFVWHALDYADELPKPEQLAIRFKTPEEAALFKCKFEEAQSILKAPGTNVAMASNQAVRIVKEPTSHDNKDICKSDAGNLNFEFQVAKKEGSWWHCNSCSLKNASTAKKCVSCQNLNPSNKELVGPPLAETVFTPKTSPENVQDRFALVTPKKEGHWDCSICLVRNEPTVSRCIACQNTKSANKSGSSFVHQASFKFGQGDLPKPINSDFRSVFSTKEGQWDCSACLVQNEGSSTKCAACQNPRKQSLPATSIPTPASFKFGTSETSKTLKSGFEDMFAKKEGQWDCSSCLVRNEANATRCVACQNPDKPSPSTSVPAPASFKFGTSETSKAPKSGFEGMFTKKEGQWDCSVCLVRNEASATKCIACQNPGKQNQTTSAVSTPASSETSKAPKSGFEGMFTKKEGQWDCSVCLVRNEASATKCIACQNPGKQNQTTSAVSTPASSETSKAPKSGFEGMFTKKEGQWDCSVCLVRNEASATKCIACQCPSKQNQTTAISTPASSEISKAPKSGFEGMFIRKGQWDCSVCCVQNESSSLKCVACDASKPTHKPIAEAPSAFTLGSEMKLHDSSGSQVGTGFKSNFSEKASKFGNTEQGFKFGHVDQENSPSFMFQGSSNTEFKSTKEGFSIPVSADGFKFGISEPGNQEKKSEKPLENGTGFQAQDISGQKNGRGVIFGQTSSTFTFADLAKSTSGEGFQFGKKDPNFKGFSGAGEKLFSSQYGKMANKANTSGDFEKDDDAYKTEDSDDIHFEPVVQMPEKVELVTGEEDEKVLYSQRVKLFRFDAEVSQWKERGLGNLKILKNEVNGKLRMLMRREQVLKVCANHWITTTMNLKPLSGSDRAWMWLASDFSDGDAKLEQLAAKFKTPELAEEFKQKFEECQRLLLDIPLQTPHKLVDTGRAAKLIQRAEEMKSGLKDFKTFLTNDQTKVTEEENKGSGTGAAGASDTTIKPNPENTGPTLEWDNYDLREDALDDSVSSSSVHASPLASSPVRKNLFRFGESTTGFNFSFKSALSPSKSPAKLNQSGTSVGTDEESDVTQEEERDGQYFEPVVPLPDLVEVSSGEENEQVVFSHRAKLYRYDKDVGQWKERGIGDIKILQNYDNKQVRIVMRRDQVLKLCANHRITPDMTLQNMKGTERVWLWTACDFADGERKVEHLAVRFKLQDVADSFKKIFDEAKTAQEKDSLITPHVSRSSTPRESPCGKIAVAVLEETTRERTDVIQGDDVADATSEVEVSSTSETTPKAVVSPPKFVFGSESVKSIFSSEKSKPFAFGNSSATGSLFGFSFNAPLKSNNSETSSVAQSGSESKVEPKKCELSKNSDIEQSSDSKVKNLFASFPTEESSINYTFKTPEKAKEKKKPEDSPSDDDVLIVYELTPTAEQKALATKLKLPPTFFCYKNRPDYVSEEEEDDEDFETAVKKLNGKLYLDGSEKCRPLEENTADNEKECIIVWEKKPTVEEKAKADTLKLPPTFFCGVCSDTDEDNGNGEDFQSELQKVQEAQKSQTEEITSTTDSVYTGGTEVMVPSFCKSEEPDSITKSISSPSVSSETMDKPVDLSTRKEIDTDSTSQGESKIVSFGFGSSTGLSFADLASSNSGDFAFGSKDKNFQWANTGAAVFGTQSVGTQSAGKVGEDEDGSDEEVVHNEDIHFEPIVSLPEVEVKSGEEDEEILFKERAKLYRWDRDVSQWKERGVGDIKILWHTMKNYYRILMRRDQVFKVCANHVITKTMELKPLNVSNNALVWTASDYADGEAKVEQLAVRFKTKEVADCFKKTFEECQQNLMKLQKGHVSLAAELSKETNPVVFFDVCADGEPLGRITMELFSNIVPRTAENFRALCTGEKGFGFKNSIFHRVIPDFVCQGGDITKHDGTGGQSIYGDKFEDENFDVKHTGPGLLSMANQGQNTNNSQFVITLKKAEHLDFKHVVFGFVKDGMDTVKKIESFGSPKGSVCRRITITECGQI
log2 fold change [1]: -0.016
log2 fold change [2]: 0.009
log2 fold change [3]: -0.011
log2 fold change [4]: 0.103
log2 fold change [5]: 0.065
log2 fold change [6]: -0.066
log2 fold change [7]: 0.013
log2 fold change [8]: -0.003
log2 fold change [9]: 0.043
log2 fold change [10]: -0.031

RPS14 (UniProt P62263)
log2 fold change [1]: -0.049
log2 fold change [2]: -0.075
log2 fold change [3]: -0.22
log2 fold change [4]: 0.183
log2 fold change [5]: -0.131
log2 fold change [6]: 0.056
log2 fold change [7]: 0.016
log2 fold change [8]: 0.023
log2 fold change [9]: 0.071
log2 fold change [10]: 0.002

SCO2 (UniProt O43819)
log2 fold change [1]: 0.062
log2 fold change [2]: -0.106
log2 fold change [3]: 0.05
log2 fold change [4]: -0.016
log2 fold change [5]: 0.14
log2 fold change [6]: 0.026
log2 fold change [7]: 0
log2 fold change [8]: 0.061
log2 fold change [9]: -0.031
log2 fold change [10]: -0.134

RPS6KA2 isoform 2 (UniProt Q15349)
log2 fold change [1]: 0.026
log2 fold change [2]: -0.148
log2 fold change [3]: 0.128
log2 fold change [4]: -0.057
log2 fold change [5]: 0.047
log2 fold change [6]: -0.048
log2 fold change [7]: 0.042
log2 fold change [8]: 0.063
log2 fold change [9]: -0.057
log2 fold change [10]: -0.058

SCD (UniProt O00767)
log2 fold change [1]: 0.024
log2 fold change [2]: -0.2
log2 fold change [3]: -0.06
log2 fold change [4]: -0.068
log2 fold change [5]: 0.007
log2 fold change [6]: -0.061
log2 fold change [7]: -0.07
log2 fold change [8]: -0.119
log2 fold change [9]: -0.028
log2 fold change [10]: -0.319

SDHC (UniProt Q99643)
Chain of UniProt Q99643 (Q99643 whole entry, looked up): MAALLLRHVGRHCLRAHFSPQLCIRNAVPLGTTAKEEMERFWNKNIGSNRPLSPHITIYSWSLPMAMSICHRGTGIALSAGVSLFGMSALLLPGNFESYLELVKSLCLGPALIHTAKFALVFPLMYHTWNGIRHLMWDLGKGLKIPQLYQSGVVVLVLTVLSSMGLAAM
log2 fold change [1]: -0.304
log2 fold change [2]: 0.08
log2 fold change [3]: 0.457 (active)
log2 fold change [4]: -0.045
log2 fold change [5]: 0.155
log2 fold change [6]: -0.023
log2 fold change [7]: 0.042
log2 fold change [8]: -0.111
log2 fold change [9]: -0.086
log2 fold change [10]: 0.047

RPS21 (UniProt P63220)
log2 fold change [1]: -0.053
log2 fold change [2]: 0.141
log2 fold change [3]: -0.108
log2 fold change [4]: 0.044
log2 fold change [5]: -0.001
log2 fold change [6]: 0.048
log2 fold change [7]: -0.005
log2 fold change [8]: -0.004
log2 fold change [9]: -0.022
log2 fold change [10]: 0.015

RPRD1B (UniProt Q9NQG5)
Chain of UniProt Q9NQG5 (Q9NQG5 whole entry, looked up): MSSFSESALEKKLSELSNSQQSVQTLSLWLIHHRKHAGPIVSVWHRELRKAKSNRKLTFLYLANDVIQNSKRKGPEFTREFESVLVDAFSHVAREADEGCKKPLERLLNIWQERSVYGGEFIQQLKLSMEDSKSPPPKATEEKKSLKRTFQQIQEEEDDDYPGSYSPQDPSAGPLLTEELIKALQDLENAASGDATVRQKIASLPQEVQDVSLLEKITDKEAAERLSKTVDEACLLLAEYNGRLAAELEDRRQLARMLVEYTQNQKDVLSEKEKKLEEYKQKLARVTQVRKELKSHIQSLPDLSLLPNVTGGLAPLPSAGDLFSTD
log2 fold change [1]: -0.104
log2 fold change [2]: 0.072
log2 fold change [3]: 0.062
log2 fold change [4]: -0.042
log2 fold change [5]: 0.078
log2 fold change [6]: -0.227
log2 fold change [7]: 0.023
log2 fold change [8]: 0.062
log2 fold change [9]: -0.044
log2 fold change [10]: 0.039

RRP9 (UniProt O43818)
log2 fold change [1]: -0.05
log2 fold change [2]: 0.084
log2 fold change [3]: -0.2
log2 fold change [4]: 0.031
log2 fold change [5]: -0.029
log2 fold change [6]: 0.056
log2 fold change [7]: 0.121
log2 fold change [8]: -0.054
log2 fold change [9]: 0.063
log2 fold change [10]: 0.12

RAF1 isoform 2 (UniProt P04049)
log2 fold change [1]: 0.023
log2 fold change [2]: -0.305
log2 fold change [3]: -0.135
log2 fold change [4]: -0.092
log2 fold change [5]: 0.068
log2 fold change [6]: 0.131
log2 fold change [7]: 0.093
log2 fold change [8]: 0.035
log2 fold change [9]: 0.133
log2 fold change [10]: -0.145

RPS2 (UniProt P15880)
log2 fold change [1]: -0.045
log2 fold change [2]: 0.043
log2 fold change [3]: -0.369
log2 fold change [4]: 0.286
log2 fold change [5]: -0.162
log2 fold change [6]: 0.202
log2 fold change [7]: -0.007
log2 fold change [8]: 0.007
log2 fold change [9]: 0.131
log2 fold change [10]: -0.162

SFXN5 (UniProt Q8TD22)
log2 fold change [1]: 0.144
log2 fold change [2]: 0.021
log2 fold change [3]: 0.073
log2 fold change [4]: -0.137
log2 fold change [5]: -0.07
log2 fold change [6]: -0.026
log2 fold change [7]: -0.015
log2 fold change [8]: 0.076
log2 fold change [9]: -0.055
log2 fold change [10]: 0.049

RIC8A isoform 3 (UniProt Q9NPQ8)
log2 fold change [1]: 0.042
log2 fold change [2]: -0.085
log2 fold change [3]: -0.036
log2 fold change [4]: 0.094
log2 fold change [5]: 0.036
log2 fold change [6]: -0.038
log2 fold change [7]: 0.177
log2 fold change [8]: 0.193
log2 fold change [9]: 0.094
log2 fold change [10]: -0.145

SEPTIN5 (UniProt Q99719)
Chain of UniProt Q99719 (Q99719 whole entry, looked up): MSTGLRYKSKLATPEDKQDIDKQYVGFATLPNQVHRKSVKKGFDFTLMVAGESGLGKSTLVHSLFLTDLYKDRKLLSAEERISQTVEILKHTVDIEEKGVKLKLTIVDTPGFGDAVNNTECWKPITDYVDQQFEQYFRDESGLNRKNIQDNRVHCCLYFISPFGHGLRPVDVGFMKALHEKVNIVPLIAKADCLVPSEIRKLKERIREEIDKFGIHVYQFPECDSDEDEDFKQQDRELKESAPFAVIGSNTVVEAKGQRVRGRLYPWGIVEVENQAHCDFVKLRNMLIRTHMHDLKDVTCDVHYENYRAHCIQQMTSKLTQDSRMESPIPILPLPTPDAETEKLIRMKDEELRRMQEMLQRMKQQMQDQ
log2 fold change [1]: 0.004
log2 fold change [2]: 0.017
log2 fold change [3]: 0.036
log2 fold change [4]: -0.036
log2 fold change [5]: 0.002
log2 fold change [6]: -0.023
log2 fold change [7]: -0.008
log2 fold change [8]: -0.017
log2 fold change [9]: -0.017
log2 fold change [10]: 0.027

RNF187 (UniProt Q5TA31)
Chain of UniProt Q5TA31 (Q5TA31 whole entry, looked up): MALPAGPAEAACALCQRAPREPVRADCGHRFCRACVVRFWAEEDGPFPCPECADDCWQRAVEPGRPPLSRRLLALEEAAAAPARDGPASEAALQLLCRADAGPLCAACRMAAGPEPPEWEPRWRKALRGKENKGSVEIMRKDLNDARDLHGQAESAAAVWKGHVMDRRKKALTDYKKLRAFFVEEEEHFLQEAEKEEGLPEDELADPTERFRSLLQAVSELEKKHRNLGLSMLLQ
log2 fold change [1]: -0.097
log2 fold change [2]: -0.018
log2 fold change [3]: -0.019
log2 fold change [4]: -0.027
log2 fold change [5]: 0.015
log2 fold change [6]: -0.111
log2 fold change [7]: -0.069
log2 fold change [8]: 0.038
log2 fold change [9]: 0.015
log2 fold change [10]: 0.191

SHCBP1 (UniProt Q8NEM2)
log2 fold change [1]: 0.092
log2 fold change [2]: -0.077
log2 fold change [3]: 0.043
log2 fold change [4]: 0.119
log2 fold change [5]: -0.021
log2 fold change [6]: -0.124
log2 fold change [7]: 0.098
log2 fold change [8]: 0.169
log2 fold change [9]: 0.02
log2 fold change [10]: -0.096

RETREG3 (UniProt Q86VR2)
log2 fold change [1]: 0.016
log2 fold change [2]: -0.076
log2 fold change [3]: 0.081
log2 fold change [4]: 0.024
log2 fold change [5]: 0.005
log2 fold change [6]: 0.007
log2 fold change [7]: 0.006
log2 fold change [8]: 0.033
log2 fold change [9]: -0.052
log2 fold change [10]: -0.459 (active)

RRAS2 isoform 4 (UniProt P62070)
log2 fold change [1]: 0.044
log2 fold change [2]: 0.162
log2 fold change [3]: -0.001
log2 fold change [4]: -0.152
log2 fold change [5]: -0.002
log2 fold change [6]: -0.016
log2 fold change [7]: -0.048
log2 fold change [8]: -0.042
log2 fold change [9]: 0.012
log2 fold change [10]: -0.019
